Screens from PubChem BioAssay.
Shown are actives, neighbours in structure and some others; about 12% of the full set was active somewhere.
PLAP act: activators of human placental alkaline phosphatase; hit rate 1.2% among 96,000; P05187; purified PLAP enzyme, luminescent substrate read-out; hits give high values; activation fold at 20 µM; in the data active means activation fold above about 2
PostGolgi yeast: growth inhibition of a yeast mutant, post-Golgi transport screen; inhibition, % at 10 µM; AID 739; hit rate 0.9% among 98,000; post-Golgi transport phenotypic cell assay;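 further: yeast cells grown in 1536-well plates; yeast grown about 18 h at 30C before absorbance read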
D1 allo mod: allosterically modulates the human D1 dopamine receptor; P21728; HEK293 D1, CRE-luciferase, dopamine EC30 potentiation; actives deviate in either direction; B-score at 10 µM; hit rate 5.9% among 58,000; AID 641;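 active means luminescence count or its row- and column-corrected plate score outside the 99.7% band of the plate's sample wells, on either side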
Cav32 inh: inhibitors of human Cav3.2 T-type calcium channel; hit rate 4% among 100,000; Cav3.2-expressing cells, Fluo-4 calcium fluorescence FDSS; hits give low values; B-score at 10 µM;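 active means single-dose well whose peak fluorescence ratio is a statistical outlier from its plate by either plate-standardised score or position-corrected B-score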
Target sequence (O95180 whole entry, looked up): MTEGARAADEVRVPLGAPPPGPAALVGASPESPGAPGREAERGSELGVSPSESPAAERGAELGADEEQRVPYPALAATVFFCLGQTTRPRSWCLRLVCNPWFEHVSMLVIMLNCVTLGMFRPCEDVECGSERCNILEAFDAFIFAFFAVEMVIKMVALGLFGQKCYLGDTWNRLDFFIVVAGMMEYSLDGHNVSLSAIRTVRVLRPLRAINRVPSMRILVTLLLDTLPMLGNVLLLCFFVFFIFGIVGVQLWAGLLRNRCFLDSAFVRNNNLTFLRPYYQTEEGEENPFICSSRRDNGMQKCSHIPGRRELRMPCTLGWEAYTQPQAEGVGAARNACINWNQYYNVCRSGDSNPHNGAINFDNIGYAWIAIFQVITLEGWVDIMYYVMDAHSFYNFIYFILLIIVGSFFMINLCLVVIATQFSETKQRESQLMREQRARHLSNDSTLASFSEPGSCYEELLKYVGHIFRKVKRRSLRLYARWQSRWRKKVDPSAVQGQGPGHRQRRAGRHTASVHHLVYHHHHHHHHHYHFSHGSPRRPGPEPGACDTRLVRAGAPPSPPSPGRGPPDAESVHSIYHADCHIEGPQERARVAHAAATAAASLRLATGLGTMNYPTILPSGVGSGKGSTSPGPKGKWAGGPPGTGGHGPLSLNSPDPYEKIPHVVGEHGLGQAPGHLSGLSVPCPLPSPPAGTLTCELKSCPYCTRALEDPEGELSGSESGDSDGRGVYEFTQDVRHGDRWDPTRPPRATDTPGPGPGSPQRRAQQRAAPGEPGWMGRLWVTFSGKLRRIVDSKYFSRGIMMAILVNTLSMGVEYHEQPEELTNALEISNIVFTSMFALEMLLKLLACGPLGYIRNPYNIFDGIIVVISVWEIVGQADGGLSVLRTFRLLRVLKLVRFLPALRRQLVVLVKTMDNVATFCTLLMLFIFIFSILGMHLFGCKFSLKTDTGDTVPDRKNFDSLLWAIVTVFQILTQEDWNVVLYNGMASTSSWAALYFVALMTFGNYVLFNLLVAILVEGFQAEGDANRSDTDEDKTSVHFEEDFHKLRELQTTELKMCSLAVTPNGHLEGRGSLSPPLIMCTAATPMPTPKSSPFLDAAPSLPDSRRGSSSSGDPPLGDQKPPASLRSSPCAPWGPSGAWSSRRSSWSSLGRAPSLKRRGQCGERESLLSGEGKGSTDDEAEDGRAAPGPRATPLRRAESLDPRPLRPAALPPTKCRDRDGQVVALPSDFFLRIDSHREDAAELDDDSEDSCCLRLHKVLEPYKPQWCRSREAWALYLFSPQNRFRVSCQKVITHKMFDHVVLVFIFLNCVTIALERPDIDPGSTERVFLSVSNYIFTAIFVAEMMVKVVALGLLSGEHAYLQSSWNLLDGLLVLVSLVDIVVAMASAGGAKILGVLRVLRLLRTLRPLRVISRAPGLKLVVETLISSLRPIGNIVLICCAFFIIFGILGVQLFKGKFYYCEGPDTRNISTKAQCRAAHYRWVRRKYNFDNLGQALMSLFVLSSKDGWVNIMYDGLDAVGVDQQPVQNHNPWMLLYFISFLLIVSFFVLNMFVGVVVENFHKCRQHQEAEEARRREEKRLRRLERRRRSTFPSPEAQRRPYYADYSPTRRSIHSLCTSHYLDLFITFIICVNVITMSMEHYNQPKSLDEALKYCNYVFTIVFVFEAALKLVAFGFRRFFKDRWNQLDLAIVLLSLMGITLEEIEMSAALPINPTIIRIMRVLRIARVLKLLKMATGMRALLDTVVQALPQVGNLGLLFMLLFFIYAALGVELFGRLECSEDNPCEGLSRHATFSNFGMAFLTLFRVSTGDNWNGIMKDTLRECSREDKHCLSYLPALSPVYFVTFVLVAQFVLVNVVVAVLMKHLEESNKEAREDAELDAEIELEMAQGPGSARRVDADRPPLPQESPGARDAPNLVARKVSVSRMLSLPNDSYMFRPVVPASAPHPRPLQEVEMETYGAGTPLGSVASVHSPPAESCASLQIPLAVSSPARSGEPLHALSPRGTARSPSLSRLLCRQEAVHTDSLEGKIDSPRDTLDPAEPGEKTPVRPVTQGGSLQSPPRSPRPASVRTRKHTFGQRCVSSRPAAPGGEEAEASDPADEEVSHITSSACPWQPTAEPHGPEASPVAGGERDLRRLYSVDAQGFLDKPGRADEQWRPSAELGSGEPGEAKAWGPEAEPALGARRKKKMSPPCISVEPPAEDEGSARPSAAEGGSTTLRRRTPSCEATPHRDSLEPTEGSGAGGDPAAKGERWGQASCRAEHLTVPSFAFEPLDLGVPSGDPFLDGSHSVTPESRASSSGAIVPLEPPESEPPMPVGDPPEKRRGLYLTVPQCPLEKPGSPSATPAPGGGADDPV
DAT uptake mod: modulates human dopamine transporter uptake under cocaine. LLC-PK1 hDAT cells, [14C]-dopamine uptake with cocaine IC80; actives deviate in either direction. B-score at 10 µM. hit rate 1.3% among 110,000. AID 449768;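 active means Z score or B-score, a plate-position-corrected score, falls beyond the plate's 99.7% confidence bounds, in either direction; inactive means both scores lie inside the 99.7% bounds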;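 further: scored against the spread of the other compound wells on the same plate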
PostGolgi ctrl: growth of the yeast control strain, post-Golgi counter-screen; AID 738; inhibition, % at 10 µM; hit rate 5% among 98,000; efflux-deficient yeast background strain, growth absorbance A615, 16 h
* marks the source's active call; other numbers are inactive results. Unless noted, no stated cut-off is given here; in the data, active means inhibition above about 30%; inactive means the rest.

`Cc1ccc(N2C(=O)c3n[nH]c(C)c3C2c2cccnc2)cc1` (stereo not drawn) gave PLAP act 2.1*, PostGolgi yeast -3, D1 allo mod 0.52, Cav32 inh 1.2, DAT uptake mod -0.064 and PostGolgi ctrl -2.
Screening Clc1cccc(Nc2ncnc3ccc(Br)cc23)c1 returned PLAP act 1.1, PostGolgi yeast 9, Cav32 inh -2.6, DAT uptake mod -0.13 and PostGolgi ctrl 46*.
Screening O=C1CCc2cc(S(=O)(=O)N3CCCC3C(=O)NC3CCCCCCC3)ccc2N1 (stereo not drawn) returned PLAP act 1.5, PostGolgi yeast -6, Cav32 inh 0.45, DAT uptake mod 0.75 and PostGolgi ctrl -2.
Screening O=c1c2cnn(-c3ccccc3)c2ncn1Cc1ccco1 returned PLAP act 1, PostGolgi yeast 1, Cav32 inh -0.07, DAT uptake mod -0.53 and PostGolgi ctrl 0.
`COC(=O)c1cn(Nc2ncc(C(F)(F)F)cc2Cl)c(=O)c2ccccc12` gave PLAP act 0.9, PostGolgi yeast -5, Cav32 inh -1.3, DAT uptake mod -0.22 and PostGolgi ctrl 40*.
O=C(COc1ccccc1Cl)NC(=O)NC1CCCC1 was read as PLAP act 0.7, PostGolgi yeast -5, D1 allo mod -0.17, Cav32 inh -1.7, DAT uptake mod 1 and PostGolgi ctrl 3.
For Cc1ccc2cccc(Oc3nnnn3-c3ccccc3)c2n1 the results were PLAP act 0.9, PostGolgi yeast 18, D1 allo mod -0.072, Cav32 inh -2.7, DAT uptake mod -0.33 and PostGolgi ctrl 30*.
CCN1C(=S)SC(=O)C1=C1C=C(C)OC(C)=C1 was read as PLAP act 0.9, PostGolgi yeast 1, D1 allo mod 1.2, Cav32 inh -0.15, DAT uptake mod 0.49 and PostGolgi ctrl 2.
COc1cc(OC)cc(C(=O)Nc2cccc(C(C)=O)c2)c1 was read as PLAP act 0.7, PostGolgi yeast -5, D1 allo mod -0.83, Cav32 inh 1.1, DAT uptake mod 0.84 and PostGolgi ctrl 4.
For COc1ccc(S(=O)(=O)NCCC(C)C)cc1C the results were PLAP act 0.8, PostGolgi yeast 8, Cav32 inh -0.48, DAT uptake mod -0.015 and PostGolgi ctrl 11.
`CC(C)(C)c1ccc(NC(=S)NCc2cccs2)cc1` gave PLAP act 0.9, PostGolgi yeast 7, Cav32 inh -1.5, DAT uptake mod -0.38 and PostGolgi ctrl 9.
O=C(NCCCn1ccnc1)c1ccc(Br)c(S(=O)(=O)N2CCOCC2)c1 was read as PLAP act 0.9, PostGolgi yeast 0, Cav32 inh 0.38, DAT uptake mod -8.4* and PostGolgi ctrl 7.
Screening O=C(Nc1ccccc1Cl)C1CCN(Cc2cnn(-c3ccccc3)c2-n2cccc2)CC1 returned PLAP act 2*, PostGolgi yeast 10, Cav32 inh -8.3*, DAT uptake mod 0.23 and PostGolgi ctrl 1.
Screening CCOC(=O)/C=C1\SCC(=O)N1CCOc1cccc(Br)c1 returned PLAP act 1.4, PostGolgi yeast 4, D1 allo mod -0.25, Cav32 inh -4.3*, DAT uptake mod -0.47 and PostGolgi ctrl 19.
For COc1ccc(NS(=O)(=O)c2cccc(C(=O)N/N=C(\C)c3ccc(-n4ccnc4)cc3)c2)cc1 the results were PLAP act 2.1*, PostGolgi yeast 8, Cav32 inh 0.06, DAT uptake mod -0.54 and PostGolgi ctrl 4.
`COc1cccc(OC)c1C(=O)NC(=S)N1CCN(c2ccc(C(F)(F)F)cc2[N+](=O)[O-])CC1` gave PLAP act 1.2, PostGolgi yeast -1, Cav32 inh -5.5*, DAT uptake mod 1.3 and PostGolgi ctrl 6.
Cc1ccc(C(=O)CSc2nnc(-c3ccccc3)o2)cc1 was read as Cav32 inh 0.42 and DAT uptake mod -0.42.
Screening CCCCn1c(=NC(=O)c2ccc3c(c2)OCO3)c(C#N)cc2c(=O)n3cccc(C)c3nc21 returned PLAP act 1.3, PostGolgi yeast 6, D1 allo mod 2, Cav32 inh 1.1, DAT uptake mod -0.44 and PostGolgi ctrl 11.
COc1ccc(S(=O)(=O)Cc2ccc(C(=O)N3CCN(c4ccc(Cl)cc4)CC3)o2)cc1 was read as PLAP act 1.7, PostGolgi yeast -1, D1 allo mod -0.83, Cav32 inh -1.2, DAT uptake mod -0.32 and PostGolgi ctrl 37*.
For O=C(O)c1nn(-c2ccccc2)ccc1=O the results were PLAP act 1, PostGolgi yeast 4, Cav32 inh 0.48, DAT uptake mod -1.9 and PostGolgi ctrl 0.
`CN(C)c1ccc(/C=C2\SC(=S)N(Nc3ncc(C(F)(F)F)cc3Cl)C2=O)cc1` gave PLAP act 0.8, PostGolgi yeast 11, Cav32 inh -5.1*, DAT uptake mod 0.16 and PostGolgi ctrl 12.
For CCCNS(=O)(=O)c1ccc(CCC(=O)N2CCN(c3ccc(OC)cc3)CC2)cc1 the results were PLAP act 1.8, PostGolgi yeast 1, Cav32 inh 0.4, DAT uptake mod 0.87 and PostGolgi ctrl 53*.
O=C(CSc1nnc(COc2ccccc2)n1-c1ccccc1)c1ccccc1 was read as PLAP act 1, PostGolgi yeast 10, Cav32 inh -6.1*, DAT uptake mod 1 and PostGolgi ctrl 22.
For Cc1cccc(N2CCN(C(c3cccs3)c3nnnn3C(C)(C)C)CC2)c1C (stereo not drawn) the results were PLAP act 1.5, PostGolgi yeast 12, Cav32 inh -6.4*, DAT uptake mod 0.14 and PostGolgi ctrl 40*.
Cc1nc2scc(-c3ccccc3)c2c(=O)o1 was read as PLAP act 1.2, PostGolgi yeast 1, D1 allo mod 0.0084, Cav32 inh 0.92, DAT uptake mod 1.9 and PostGolgi ctrl 10.
COc1ccc(CCN2C(=O)c3[nH]nc(-c4ccccc4O)c3C2c2cccc(O)c2)cc1OC (stereo not drawn) was read as PLAP act 2.9*, PostGolgi yeast 7, Cav32 inh -3.3, DAT uptake mod 2.7* and PostGolgi ctrl 6.
Screening COc1ccc(C2CC(c3cccc(C)c3)n3ncnc3N2)cc1 (stereo not drawn) returned PLAP act 1.5, PostGolgi yeast 9, D1 allo mod -0.035, Cav32 inh -2.1, DAT uptake mod 1.1 and PostGolgi ctrl -11.
`CCOC(=O)C1=C(O)C(Nc2nccs2)(C(F)(F)F)N=C1C` (stereo not drawn) gave PLAP act 0.9, PostGolgi yeast 1, D1 allo mod 0.29 and PostGolgi ctrl 35*.
`COc1ccc(-c2nn(C)c(=O)c3ccccc23)cc1CNC(=O)CN1CCOCC1` gave D1 allo mod 0.013 and DAT uptake mod 0.2.
`COc1ccccc1NC(C)=O` gave PLAP act 0.9, PostGolgi yeast -6, Cav32 inh 0.54, DAT uptake mod 0.86 and PostGolgi ctrl -14.
For COc1cccc(NC(=O)CN2CCN(c3ccc(F)cc3)CC2)c1 the results were PLAP act 0.9, PostGolgi yeast 1, D1 allo mod 0.61, DAT uptake mod -2.5* and PostGolgi ctrl 0.
For COc1ccccc1N1CCN(C(c2ccccc2)c2nnnn2CCc2ccccc2)CC1 (stereo not drawn) the results were Cav32 inh -3.7 and DAT uptake mod 0.0013.
